From PubChem
CHT inh: inhibitors of human choline transporter CHT; 310,000 compounds, 0.86% hits; B-score at 10 µM; AID 488975; CHT-expressing cells, membrane potential dye, choline response; stronger effect = lower value;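 active = B-score over 3 SD under the library average, and starting fluorescence ratio not unusually high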;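 also: choline stimulus applied at its EC90 after an EC20 pre-addition; B-score computed on integrated fluorescence ratio after choline addition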
Target sequence (Q9GZV3 whole entry, looked up): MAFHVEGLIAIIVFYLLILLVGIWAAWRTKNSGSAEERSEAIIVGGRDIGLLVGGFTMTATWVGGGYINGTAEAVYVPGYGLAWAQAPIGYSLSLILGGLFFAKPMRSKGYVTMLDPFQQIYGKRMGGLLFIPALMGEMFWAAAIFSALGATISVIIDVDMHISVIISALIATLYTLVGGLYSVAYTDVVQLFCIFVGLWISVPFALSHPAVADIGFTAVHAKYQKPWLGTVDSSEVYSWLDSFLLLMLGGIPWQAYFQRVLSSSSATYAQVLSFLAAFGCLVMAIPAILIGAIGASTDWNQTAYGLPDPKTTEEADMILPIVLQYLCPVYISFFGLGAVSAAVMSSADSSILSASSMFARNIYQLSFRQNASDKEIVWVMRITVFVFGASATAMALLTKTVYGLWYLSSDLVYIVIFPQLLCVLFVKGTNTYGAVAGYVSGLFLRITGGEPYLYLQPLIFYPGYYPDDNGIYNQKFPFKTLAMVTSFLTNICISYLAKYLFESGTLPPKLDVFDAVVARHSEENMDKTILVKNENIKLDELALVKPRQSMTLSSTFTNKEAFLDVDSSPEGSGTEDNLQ
TMEM16A inh: mouse TMEM16A channel inhibition, primary screen; Q8BHY3; HEK293 TMEM16A/YFP iodide influx fluorescence, ionomycin; normalized B-score (activity score, 25-100; higher = stronger inhibition) at 10 µM; 310,000 compounds, 1.2% hits;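 active = ratio plate-corrected score three or more library SD toward inhibition, starting fluorescence score within five deviations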;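 also: score derived from kinetic fluorescence span divided by baseline fluorescence per well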
ANO1 activ: mouse TMEM16A channel activation, primary screen. Q8BHY3. HEK293 TMEM16A/YFP-H148Q/I152L, iodide quench fluorescence; stronger effect = lower value. B-score at 10 µM. 340,000 compounds, 0.3% hits;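 active = fluorescence-ratio B-score plate-corrected deviation score at least 3 library SD below zero, with starting fluorescence score within 5 deviations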;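 also: channel opened by trigger with iodide after compound preincubation; score built on the fluorescence ratio of max minus min over baseline; more negative score means more quench and so TMEM16A activation or potentiation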
PKA-R1A activ: PKA-R1A complex activation | P00514+P68181 | PKA-R1A dissociation, Cy5-IP20 fluorescence polarization; scaled: DMSO 0%, 113 µM cGMP 100% | activation, % at 11.4 µM | 340,000 compounds, 0.083% hits;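 active = percent activation above the mean of all tested compounds plus 3 SD, cut at about 19% in these data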;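 also: higher means more PKAc released from R1A so a rise in polarization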
CHT PAM: allosterically activates the human high affinity choline transporter. CHT-expressing cells, membrane potential dye, choline EC20; stronger effect = higher value; LV-AA mutant CHT in HEK293 cells. B-score at 10 µM. Q9GZV3. AID 488977. 310,000 compounds, 0.49% hits;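 active = initial fluorescence not abnormally high and integrated response B-score, plate-corrected, over 3 SD above library mean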
PKA-R2B activ: activates the human PKA-R2B holoenzyme complex; P22694+P31323; activation, % at 11.4 µM; AID 504700; PKA-R2B holoenzyme dissociation, Cy5-IP20 fluorescence polarization; R2B truncated from residue 108, S112A mutant; 0% DMSO only, 100% 113 µM cGMP; 340,000 compounds, 0.079% hits;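 active = activation above a cutoff set at the mean over all compounds plus 3 SD, cut at about 18% in these data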;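 also: higher means more holoenzyme dissociation and a rise in polarization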
TMEM16A reconf: TMEM16A (mouse) chloride channel inhibition, re-confirmation; HEK293 TMEM16A/YFP-H148Q, iodide quench fluorescence; ionomycin added to raise cell calcium; inhibition, % at 10 µM; 2,300 compounds, 39% hits; shares compounds with TMEM16A inh;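 active = mean duplicate percent inhibition, scaled so buffer wells are 0 and the reference blocker 100, over three buffer SD above buffer mean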
HEK293 Ca mobil: counter-screen for TMEM16A inhibitors: effect on calcium mobilization; shares compounds with TMEM16A inh; TMEM16A/YFP HEK293, Fluo4 calcium mobilization; calcium response (% of ionomycin), % at 10 µM; 2,300 compounds, 2% hits;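 active = duplicate-averaged calcium signal over 20% of the ionomycin maximum, relative to buffer baseline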;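 also: each well's signal is peak minus trough fluorescence divided by its pre-addition baseline; 0% = buffer wells and 100% = ionomycin wells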
Parental YFP cnt: counter-screen for TMEM16A inhibitors: effect in parental YFP-HEK293 cells. iodide YFP quench, ionomycin. YFP ratio F(max-min)/F0 at 10 µM. AID 652233. 2,300 tested, under 10 active. shares compounds with TMEM16A inh;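 active = yellow fluorescent protein signal ratio exceeding the buffer control mean by over 5 SD of those controls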;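 also: ratio is mean of duplicate wells from kinetic YFP trace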
ClC-1 rat inh: rat ClC-1 inhibition, TMEM16A specificity screen; 2,300 tested, under 10 active; ratio percent, % at 10 µM; CHO ClC-1-YFP, iodide influx fluorescence quench; iodide control reads 0, buffer control 100; shares compounds with TMEM16A inh; AID 652236;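 active = duplicate-mean ratio percent above the mean of iodide-only control wells, which defines zero, plus 5 of their SD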;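 also: higher percent means stronger block of ClC-1 iodide influx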
An asterisk follows results filed as active; i = inactive; x = no result given. This is a sample that favours compounds with a hit; in the whole collection about 2.5% have one here.

SMILES	CHT inh	TMEM16A inh	ANO1 activ	PKA-R1A activ	CHT PAM	PKA-R2B activ	TMEM16A reconf	HEK293 Ca mobil	Parental YFP cnt	ClC-1 rat inh
O=C(Cc1ccccc1)Nc1ccc(Cl)cn1	i	i	i	2	i	-13	x	x	x	x
O=C(Nc1ccccc1)Nc1cccc(C(F)(F)F)c1	i	i	i	-4	i	-7	x	x	x	x
Cc1ccc(Nc2nc(-c3cccs3)cs2)nc1	i	100*	i	-8	i	-17	i	i	-0.8	-12
COc1ccccc1C(c1nnnn1CCc1ccccc1)N1CCN(c2ccccc2)CC1 (configuration not stated)	i	i	i	4	i	0	x	x	x	x
CCOC(=O)c1cc2cc(F)ccc2nc1C	i	i	i	-11	i	1	x	x	x	x
COc1ccc(CCCc2nnc(SCC(=O)Nc3cc(C)c(C)cc3Br)o2)cc1	i	i	i	-3	i	6	x	x	x	x
COc1ccc(-c2c(C(F)(F)F)[nH]n3c(=O)cc(-c4ccccc4)nc23)cc1	i	100*	i	-20	i	-11	49%*	i	-0.92	-18
CC[C@@H](C)[C@@H](C(=O)N1CCNCC1)n1cc(CCC(=O)O)nn1	i	i	i	3	i	4	x	x	x	x
CCOC(=O)c1cc2c(=O)n3ccccc3nc2n(C(C)C)c1=NC(=O)c1ccco1	i	i	i	3	i	-8	x	x	x	x
Cc1cccc(C)c1NC(=O)CN(C)C(=O)c1ccccc1Sc1ccccc1C#N	x	x	i	-1	x	-5	x	x	x	x
CC(C)(C)[C@H]1COC(=O)CC/C=C\C[C@@H](CC(=O)N(CCO)Cc2ccccc2)C(=O)N1	x	x	i	-3	x	-5	x	x	x	x
CCn1c(=O)c(C(=O)NNC(=O)c2ccccc2F)c(O)c2ccccc21	i	25*	i	-6	i	-4	22%*	48%*	-1.2	-6
O=C(OCc1ccc(Cl)cc1)c1ccccc1C(=O)c1ccccc1	i	100*	i	-10	i	-13	i	i	-1.3	-4
COc1ccc(/C=N/n2cnnc2)cc1Br	i	i	i	x	i	x	x	x	x	x
CC(C)Cc1csc(NC(=O)c2ccccc2Cl)c1C(=O)O	i	i	i	-3	i	2	x	x	x	x
COc1ccc(C(=O)N=S2CCN(C(=O)c3ccc(Cl)cc3)CC2)cc1	i	i	i	x	i	x	x	x	x	x
CCOC(=O)N1CCC(Nc2nc3ccccc3nc2NS(=O)(=O)c2ccc(Cl)cc2)CC1	i	i	i	-10	i	8	32%*	i	-0.82	-144
CCCCOc1ccccc1Cn1c(=O)oc2ccc(C)cc21	i	100*	i	-5	i	0	i	i	-1.2	-8
O=C(c1cccc(S(=O)(=O)N2CCCC2)c1)N1CCN(c2ccccc2)CC1	i	i	i	-4	i	-4	x	x	x	x
Fc1ccccc1N1CCN(c2nc3ccccc3n3nnnc23)CC1	i	i	i	-10	i	-2	i	i	-0.89	-6
Cc1nc2ccc(F)cc2cc1C(=O)NC(C)C	i	100*	i	-5	i	-2	i	i	-1	-9
COc1ccc(-c2cn(-c3ccc(Br)cc3)c3[n+]2CCS3)cc1	i	i	i	0	i	-11	x	x	x	x
N#Cc1c(CSCC(=O)O)cc(=O)n2c1[nH]c1ccccc12	i	i	i	1	i	5	x	x	x	x
C=CCn1c(SCC(=O)NC(C)(C)C)nnc1-c1ccccc1O	i	100*	i	-3	i	1	i	i	-0.79	-6
O=C(NCc1ccco1)/C(=C/C=C/c1ccccc1)NC(=O)c1ccco1	i	i	i	5	i	3	x	x	x	x
SMILES	CHT inh	TMEM16A inh	ANO1 activ	PKA-R1A activ	CHT PAM	PKA-R2B activ	TMEM16A reconf	HEK293 Ca mobil	Parental YFP cnt	ClC-1 rat inh
NC(=O)c1ccc(Cn2c(C(=O)c3cc(Cl)c(N)c(Cl)c3)c3ccccc3[n+]2[O-])cc1	i	i	i	9	i	-8	x	x	x	x
CCC1CCCCN1S(=O)(=O)c1ccc(S(=O)(=O)N(Cc2ccccn2)CC2CCCO2)cc1 (configuration not stated)	i	i	i	-2	i	-5	x	x	x	x
Nc1ccc2c(C(F)(F)F)cc(C(F)(F)F)nc2n1	i	i	i	-11	i	-8	x	x	x	x
CN(C)Cc1c(C(=O)N/N=C/c2cccc(OCc3ccc(F)cc3)c2)nnn1-c1nonc1N	i	i	i	-11	i	-10	x	x	x	x
COc1ccc(NC(=O)c2sc3ncn(CC(=O)N4CCN(c5ccccn5)CC4)c(=O)c3c2C)c(OC)c1	i	25*	i	6	i	-2	i	i	-1	-10
Cc1onc(-c2ccccc2Cl)c1C(=O)Nc1cccc(-c2cn3cccnc3n2)c1	i	25*	i	1	i	-8	i	i	-0.95	-8
CC(=O)Nc1ccc(S(=O)(=O)N2CCN(C(=O)c3ncoc3-c3cccc(F)c3)CC2)cc1	i	100*	i	-7	i	-10	i	i	-1	-7
O/N=C/c1ccn(-c2ccc(Br)cc2)c1	i	i	i	6	i	-2	x	x	x	x
CCN(CC)c1ccc(C=Nc2cc(C)cc(C)c2)c(O)c1	i	25*	-5.2*	-3	i	-7	i	i	-1.1	-3
C=CCn1c(SCC(=O)c2cccs2)nc2sc(CC)cc2c1=O	i	100*	i	-6	i	-2	64%*	i	-0.92	-16
CN(Cc1ccccc1)C(=O)c1[nH]cnc1C(=O)NCc1ccc(CNC(=O)OC(C)(C)C)cc1	x	x	i	1	x	0	x	x	x	x
